Data reported in the supplement of paper PMC13380429.

The compounds below were run on Vero E6 infected with SARS-CoV-2 (assay: inhibition of SARS-CoV-2 cytopathic effect; higher = more antiviral protection, active = above 15). Conditions: 100 nM; 48 h.

Structure (SMILES)	inhibition of SARS-CoV-2 cytopathic effect
Cn1cc(C(F)(F)F)nc1-c1ccc(OCC(O)CNCCOc2ccc(O)c(C(N)=O)c2)cc1 (stereo not given)	0.3% (inactive)
CC(C)C[C@H](NC(=O)[C@@H](Cc1c[nH]c2ccccc12)NC(=O)[C@H](Cc1ccc(O)cc1)NC(=O)[C@H](CO)NC(=O)[C@H](Cc1c[nH]c2ccccc12)NC(=O)[C@H](Cc1c[nH]cn1)NC(=O)[C@@H]1CCC(=O)N1)C(=O)N[C@@H](CCCNC(=N)N)C(=O)N1CCC[C@H]1C(=O)NCC(N)=O [triptorelin]	1.66% (inactive)
CC(=O)Nc1ccc(S(=O)(=O)c2ccc(NC(C)=O)cc2)cc1 [acedapsone]	-3.82% (inactive)
CC(C(=O)O)c1ccc2c(c1)CC(=O)c1ccccc1S2 (stereo not given) [zaltoprofen]	3.97% (inactive)
CC(C)CN(C[C@@H](O)[C@H](Cc1ccccc1)NC(=O)O[C@H]1CCOC1)S(=O)(=O)c1ccc(N)cc1 [amprenavir]	-0.29% (inactive)
CCc1cc2c(s1)-n1c(C)nnc1CN=C2c1ccccc1Cl [etizolam]	-2.3% (inactive)
CN(C)CCN1C(=O)c2cccc3cc(NC(N)=O)cc(c23)C1=O [unbs-5162]	2.53% (inactive)
COc1ccc(-c2cc(=O)c3c(OC)c(OC)c(OC)c(OC)c3o2)cc1OC [nobiletin]	-7.44% (inactive)
CC(=O)c1ccc2c(c1)N(CCCN1CCC(CCO)CC1)c1ccccc1S2 [piperacetazine]	1.55% (inactive)
Cc1nnc(C(=O)NC(C)(C)c2nc(C(=O)NCc3ccc(F)cc3)c(O)c(=O)n2C)o1 [raltegravir]	2.75% (inactive)
O[C@@H]1CO[C@H]2[C@@H]1OC[C@@H]2O [isosorbide]	1.18% (inactive)
O=C1c2ccccc2CCC1CNCCc1ccc(O)cc1 (stereo not given)	-2.27% (inactive)
COCC(=O)Nc1c(I)c(C(=O)NCC(O)CO)c(I)c(C(=O)N(C)CC(O)CO)c1I (stereo not given) [iopromide]	-0.01% (inactive)
Clc1ccccc1CNC[C@H]1CC[C@H](CNCc2ccccc2Cl)CC1	-1.13% (inactive)
CC[n+]1c(-c2ccccc2)c2cc(N)ccc2c2ccc(N)cc21 [homidium]	5.98% (inactive)
Cc1ccc(O)c(N=Nc2ccccc2)n1	-3.53% (inactive)
CCCCn1c(-c2ccccc2)nc(-c2ccccc2)c1CN(Cc1ccc2c(c1)OCO2)Cc1ccc2c(c1)OCO2	-0.2% (inactive)
COc1cc2cc(c1Cl)N(C)C(=O)C[C@H](OC(=O)C(C)C)[C@]1(C)O[C@@H]1[C@H](C)[C@@H]1C[C@@](O)(NC(=O)O1)[C@H](OC)/C=C/C=C(\C)C2 [ansamitocin-p-3]	-3.14% (inactive)
Cc1ccc(-c2cn3c4c(sc3n2)CCCC4)cc1 [pifithrin-cyclic]	1.98% (inactive)
C#Cc1cccc(Nc2ncnc3cc(OCCOC)c(OCCO)cc23)c1	-2.61% (inactive)
CN1C[C@H](C(=O)N[C@]2(C)O[C@@]3(O)[C@@H]4CCCN4C(=O)[C@H](Cc4ccccc4)N3C2=O)C[C@@H]2c3cccc4[nH]cc(c34)C[C@H]21 [dihydroergotamine]	2.21% (inactive)
CNC(=O)[C@H]1O[C@@H](n2cnc3c(NCc4cccc(I)c4)nc(Cl)nc32)[C@H](O)[C@@H]1O	4.18% (inactive)
CCCCC(CC)CCC(CC(C)C)OS(=O)(=O)O (stereo not given) [sodium-tetradecyl-sulfate]	2.64% (inactive)
CCc1nn(CCCN2CCN(c3cccc(Cl)c3)CC2)c(=O)n1CCOc1ccccc1 [nefazodone]	-12.7% (inactive)
CCCS(=O)(=O)Nc1ccc(F)c(C(=O)c2c[nH]c3ncc(-c4ccc(Cl)cc4)cc23)c1F [vemurafenib]	-0.86% (inactive)
N[C@H](C(=O)O)c1cc(O)no1 [ibotenic-acid]	0.56% (inactive)
O=[N+]([O-])/N=C1\NCCN1Cc1ccc(Cl)nc1 [imidacloprid]	6.8% (inactive)
Cc1nc(Nc2ncc(C(=O)Nc3c(C)cccc3Cl)s2)cc(N2CCN(CCO)CC2)n1 [dasatinib]	-4.77% (inactive)
CCOP(=S)(OCC)Oc1ccc2c(C)c(Cl)c(=O)oc2c1 [coumophos]	0.18% (inactive)
O=C1NC(=O)C(c2cnc3ccccn23)=C1c1cn2c3c(cc(F)cc13)CN(C(=O)N1CCCCC1)CC2	14.4% (inactive)
